# Assay results taken from PubChem BioAssay AID1159580 (chemical genetic matrix, 2015).
# Screen size: about 5,500 compounds; about 2,000 (36%) were called active. About 18% were inconclusive and are not listed. This is one part of the list. Unmarked numbers belong to inactive results. Rule as the data show it: active = normalized growth mostly below about 0.91 (no sharp cut-off); inconclusive = no clear call, values can overlap the other calls; inactive = mostly above about 0.92.
# Experiment: chemical genetic growth profiling, strain panel (AID 1159580);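 also: tested at 20 µM; growth read once vehicle control cultures reached saturation at 30 °C; 1 = growth at the plate median or of vehicle wells; lower values mean less growth of the strain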
# Conditions: growth OD
# [1] = S. cerevisiae deletion strains, locus YAL013W, strain DEP1, hits give low values
# [2] = S. cerevisiae deletion strains, locus YBR229C, strain ROT2, hits give low values
# [3] = S. cerevisiae deletion strains, locus YDL101C, strain DUN1, hits give low values
# [4] = S. cerevisiae deletion strains, locus YDL134C, strain PPH21, hits give low values
# [5] = S. cerevisiae deletion strains, locus YDR150W, strain NUM1, hits give low values
# [6] = S. cerevisiae deletion strains, locus YEL061C, strain CIN8, hits give low values
# [7] = S. cerevisiae deletion strains, locus YGR078C, strain PAC10, hits give low values
# [8] = S. cerevisiae deletion strains, locus YGR229C, strain SMI1, hits give low values
# [9] = S. cerevisiae deletion strains, locus YHR030C, strain SLT2, hits give low values
# [10] = S. cerevisiae deletion strains, locus YHR087W, strain rtc3, hits give low values
# [11] = S. cerevisiae deletion strains, locus YJR043C, strain POL32, hits give low values
# [12] = S. cerevisiae deletion strains, locus YJR075W, strain HOC1, hits give low values
# [13] = S. cerevisiae deletion strains, locus YKL190W, strain CNB1, hits give low values
# [14] = S. cerevisiae deletion strains, locus YLR039C, strain RIC1, hits give low values
# [15] = S. cerevisiae deletion strains, locus YLR058C, strain SHM2 (second series), hits give low values
# [16] = S. cerevisiae deletion strains, locus YLR085C, strain ARP6, hits give low values
# [17] = S. cerevisiae deletion strains, locus YLR262C, strain YPT6, hits give low values
# [18] = S. cerevisiae deletion strains, locus YML094W, strain GIM5, hits give low values
# [19] = S. cerevisiae deletion strains, locus YMR219W, strain ESC1, hits give low values
# [20] = S. cerevisiae deletion strains, locus YMR263W, strain SAP30, hits give low values
# [21] = S. cerevisiae deletion strains, locus YNL153C, strain GIM3, hits give low values
# [22] = S. cerevisiae deletion strains, locus YNL298W, strain CLA4 (second series), hits give low values
# [23] = S. cerevisiae deletion strains, locus YNL322C, strain KRE1, hits give low values
# [24] = S. cerevisiae deletion strains, locus YNR030W, strain Alg12, hits give low values
# [25] = S. cerevisiae deletion strains, locus YOL006C, strain TOP1, hits give low values
# [26] = S. cerevisiae deletion strains, locus YPL055C, strain LGE1, hits give low values
# [27] = S. cerevisiae deletion strains, locus YPL241C, strain CIN2, hits give low values
# [28] = S. cerevisiae deletion strains, locus YPR135W, strain CTF4, hits give low values
# [29] = S. cerevisiae deletion strains, locus YJL187C, strain SWE1, hits give low values
compound,measurement,setting,value
Clc1cc(Cl)c(Cl)c(-n2cccc2)c1Cl,normalized growth,[1],0.855 (active)
same,normalized growth,[2],0.914 (active)
same,normalized growth,[3],0.893 (active)
same,normalized growth,[4],0.826 (active)
same,normalized growth,[5],0.863
same,normalized growth,[6],0.763 (active)
same,normalized growth,[7],0.813 (active)
same,normalized growth,[8],0.752 (active)
same,normalized growth,[9],0.178 (active)
same,normalized growth,[10],0.8 (active)
same,normalized growth,[11],0.887 (active)
same,normalized growth,[12],0.707 (active)
same,normalized growth,[13],0.622 (active)
same,normalized growth,[14],0.304 (active)
same,normalized growth,[15],0.938
same,normalized growth,[16],0.41 (active)
same,normalized growth,[17],0.216 (active)
same,normalized growth,[18],0.691 (active)
same,normalized growth,[19],0.952
same,normalized growth,[20],0.916
same,normalized growth,[21],0.933
same,normalized growth,[22],0.641 (active)
same,normalized growth,[23],0.956
same,normalized growth,[24],0.631 (active)
same,normalized growth,[25],0.395 (active)
same,normalized growth,[26],0.785 (active)
same,normalized growth,[27],0.701 (active)
same,normalized growth,[28],0.543 (active)
Clc1cc(Cl)cc(-n2cccc2)c1,normalized growth,[1],1.02
same,normalized growth,[2],0.995
same,normalized growth,"S. cerevisiae deletion strains, locus YCL061C, strain MRC1, hits give low values",1.03
same,normalized growth,[3],1.01
same,normalized growth,[4],0.969
same,normalized growth,[5],1.04
same,normalized growth,[6],0.963
same,normalized growth,[7],1
same,normalized growth,[8],0.98
same,normalized growth,[9],0.975
same,normalized growth,[10],0.989
same,normalized growth,[29],1
same,normalized growth,[11],1.02
same,normalized growth,[12],0.981
same,normalized growth,[13],0.988
same,normalized growth,[14],1.04
same,normalized growth,[15],0.994
same,normalized growth,[16],0.949
same,normalized growth,[17],1.05
same,normalized growth,[18],0.991
same,normalized growth,[19],0.997
same,normalized growth,[20],1.01
same,normalized growth,[21],1.01
same,normalized growth,[22],0.951
same,normalized growth,[23],1
same,normalized growth,[24],0.98
same,normalized growth,[25],0.977
same,normalized growth,[26],0.981
same,normalized growth,[27],0.987
same,normalized growth,[28],0.917
CCCc1cc(Br)c(-n2cccc2)c(Br)c1,normalized growth,[1],0.998
same,normalized growth,[2],0.993
same,normalized growth,[3],1.01
same,normalized growth,[5],1.01
same,normalized growth,[6],1.02
same,normalized growth,[7],0.997
same,normalized growth,[9],1.08
same,normalized growth,[10],0.994
same,normalized growth,[29],0.992
same,normalized growth,[11],1.02
same,normalized growth,[12],0.994
same,normalized growth,[14],1.09
same,normalized growth,[15],0.998
same,normalized growth,[16],1.08
same,normalized growth,[17],1.05
same,normalized growth,[18],1.01
same,normalized growth,[19],0.994
same,normalized growth,[20],0.938
same,normalized growth,[21],1.01
same,normalized growth,[22],1.06
same,normalized growth,[23],0.997
same,normalized growth,[24],1.01
same,normalized growth,[25],1.04
same,normalized growth,[26],1.13
same,normalized growth,[27],1.02
same,normalized growth,[28],1.05
same,normalized growth,"S. cerevisiae strains, strain wild type, hits give low values",1.03
O=C(O)/C=C/c1ccccc1,normalized growth,[9],0.834 (active)
same,normalized growth,"S. cerevisiae deletion strains, locus YHR079C, strain IRE1, hits give low values",0.838 (active)
same,normalized growth,"S. cerevisiae deletion strains, locus YJL095W, strain BCK1, hits give low values",0.862 (active)
same,normalized growth,"S. cerevisiae deletion strains, locus YJR066W, strain TOR1, hits give low values",0.801 (active)
same,normalized growth,"S. cerevisiae deletion strains, locus YLR113W, strain HOG1, hits give low values",0.722 (active)
same,normalized growth,"S. cerevisiae deletion strains, locus YNL183C, strain NPR1, hits give low values",0.786 (active)
same,normalized growth,"S. cerevisiae deletion strains, locus YOR231W, strain MKK1, hits give low values",0.823 (active)
same,normalized growth,"S. cerevisiae deletion strains, locus YPL256C, strain CLN2, hits give low values",0.742 (active)
